For 60 compounds, inhibition results are on record in PubChem BioAssay AID602449 (Sanford-Burnham Center for Chemical Genomics, 2012).

Hit rate of the full screen: of about 360,000 compounds, about 5,000 (1.4%) were called active.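 The calls were made as follows: active = inhibition of 50% or more, scaled per plate between neutral and stimulator controls; inactive = the rest.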 The sample as a whole holds a higher share of actives than the screen did.

In general, inhibition refers to the drop in the measured response relative to a control, in per cent.

The experiment is described as follows: mitochondrial permeability transition pore inhibitors, primary screen, biochemical, isolated mouse mitochondria, absorbance (AID 602449).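 Also: 0% = DMSO wells given calcium and 100% = 1 mM EGTA wells.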 Conditions: Ca2+ swelling absorbance, 30 min, at 10 µM, stronger effect = higher value.
With `CCN(CC(=O)NCCCN1CCOCC1)S(=O)(=O)c1cc(Cl)ccc1Cl`, the inhibition is -1.1% (inactive).

Turning to `COCCCn1c(=O)/c(=C/c2ccccc2OC(C)C)s/c1=C(\C#N)C(=O)Nc1ccc(C(=O)O)cc1`, the inhibition was 0.6% (inactive). As for `CCC(C)(C)c1ccc(Oc2ccc(NC(=O)COC(=O)C3=COCCO3)cc2)cc1`, the figure is 79.2% (active); as for `COc1cccc(/C=C(/CC(=O)Nc2ccc(N3CCOCC3)cc2)c2nc3ccccc3s2)c1`, -0.3% (inactive); as for `Cc1c(C(=O)NCCN2C(=O)S/C(=C\c3cccs3)C2=O)cccc1[N+](=O)[O-]`, 1.1% (inactive). As for `O=C(OCc1nc2ccccc2[nH]1)C1CCCCC1`, the figure is -0.1% (inactive); as for `CCCOc1ccc(Cc2c(Cl)nc(SC)nc2NC)cc1`, 95.3% (active); as for `NC(=O)Cn1c(=O)oc2ccccc21`, -0.1% (inactive). To `CCN1N=C(c2ccccc2)CCC1=O` belongs -2.4% (inactive). As for `CCOC(=O)c1ccc(NC(=O)CCn2c(=O)oc3ccccc32)cc1`, the inhibition was 0.1% (inactive).

For the compound `CC(C)NS(=O)(=O)c1ccc(NC(=O)C2CCCCC2)cc1`, the inhibition is -1.2% (inactive). To `O=C(O)Cc1ccc(NC(=O)Nc2cccc3ccccc23)cc1` belongs 0.9% (inactive); to `CC(NC(=O)CN1CCN(Cc2ccc(Cl)cc2)C1=O)c1ccc2c(c1)OCCO2` (stereo not given), -2.1% (inactive). For `COCCSc1nnc(NC(=O)c2cc(OC)c(OC)cc2[N+](=O)[O-])s1`, the inhibition is -2.4% (inactive). In the case of `CCc1cccc(NC(=O)COC(=O)c2cc(=O)c3ccccc3o2)c1`, the inhibition was 0.9% (inactive). As for `CCCNC(=O)c1cc(C2CCCCN2S(=O)(=O)c2cn(C)cn2)on1` (stereo not given), the figure is 0.2% (inactive); as for `CCOc1ccc(NC(=O)c2ccc(NC(=O)COC(=O)c3ccc(NC(=O)CC#N)cc3)cc2)cc1`, 0.5% (inactive). As to `CN(C)CCn1c2c(c(SCC(=O)NCc3ccccc3)nc1=O)CCC2`, the inhibition is -1% (inactive). To `O=C(c1ccc2c(c1)OCCO2)C1CCN(S(=O)(=O)c2cccc(F)c2)CC1` belongs -4.7% (inactive); to `Cc1cccc(NC(=S)Nc2ccc(Br)cc2)c1`, 96.8% (active).

Regarding `Cc1ccn(CC(=O)NC2CCCN(Cc3ccccc3F)C2)n1` (stereo not given), the inhibition was 0.4% (inactive).

Turning to `CC1CCCC(NC(=O)c2cccc(N3CCCC3=O)c2)C1C` (stereo not given), the inhibition was -0.6% (inactive).

As to `O=C1c2ccccc2C2=Nc3ccccc3SC(c3ccccc3F)C12` (stereo not given), the inhibition was 93.3% (active). To `CCc1cc2c(SCC(=O)Nc3ncc(Cl)c(C)c3Cl)ncnc2s1` belongs 46.1% (inactive); to `CC(=O)c1c(C)[nH]c(C(=O)CN2C(=O)NC(C)(C)C2=O)c1C`, -0.1% (inactive); to `CC(Cc1cccs1)NC(=O)c1cccc(Cl)c1` (stereo not given), 4.2% (inactive). With `CN(C)CC/C=C1\c2ccccc2CSc2ccccc21`, the inhibition was 2.3% (inactive). As for `Nc1nc(SCC(=O)Nc2ccc(Cl)cc2C(F)(F)F)n[nH]1`, the figure is 0.2% (inactive); as for `COc1ccc(C(=O)OCC(=O)Nc2cccc(C(C)=O)c2)cc1OC`, -2% (inactive).

Regarding `O=C(NCCOc1ccccc1F)Nc1ccc(Br)cc1`, the inhibition was 87.9% (active).

`CC(C)(C)c1cc(NC(=O)NN2CCOCC2)nn1-c1c(Cl)cc(Cl)cc1Cl`: the inhibition is -1.3% (inactive). As for `CC(Oc1ccc(-c2ccccc2)c(F)c1)c1ccn(S(=O)(=O)c2cccc3ccccc23)n1` (stereo not given), the inhibition is 1% (inactive). Take `Cc1ccc(NC(=S)NC(NC(=O)Cc2cccc3ccccc23)C(Cl)(Cl)Cl)cc1` (stereo not given): the inhibition was 55.5% (active). Consider `COc1ccc(CNc2ncnc3ccccc23)cc1`, for which the inhibition is 70.5% (active).

As for `Cc1ccc(S(=O)(=O)N(C)C)cc1NC(=O)COC(=O)/C=C/c1cccs1`, the inhibition is -1.3% (inactive). Take `CC1CCN(C(=O)c2ccccc2NC(=O)Cc2ccccc2)CC1`: the inhibition was 2% (inactive).

Regarding `CCCCN(C(=O)/C=C/c1ccco1)c1c(N)n(CC(C)C)c(=O)[nH]c1=O`, the inhibition is 0% (inactive). Turning to `S=C(NCCCc1ccccc1)Nc1ccc(Br)cc1`, the inhibition was 85.9% (active). To `COc1ccc(C(N)c2csc(NC(=O)Nc3cccc(C(F)(F)F)c3)n2)cc1` (stereo not given) belongs 0.9% (inactive); to `O=C1NCCn2nc3ccccc3c21`, 2.9% (inactive). Regarding `O=S(=O)(Nc1ccccc1N1CCOCC1)c1ccc(Cl)s1`, the inhibition is -0.7% (inactive). As for `S=C(NCc1ccco1)Nc1ccc2c(c1)OCCO2`, the figure is -2.6% (inactive). To `COC(=O)c1ccccc1NC(=O)CN(Cc1ccc(Cl)cc1)S(C)(=O)=O` belongs 0.4% (inactive); to `O=C(CCN1C(=O)COc2ccccc21)NCCCN1CCN(c2ccc(F)cc2)CC1`, -0.5% (inactive). Take `O=C(Nc1cccc(Cl)c1)Nc1ccccc1NS(=O)(=O)c1cccs1`: the inhibition was 87.7% (active). For the compound `COc1cccc(CNc2ncc(-c3ccccc3)n2C)c1`, the inhibition is 2% (inactive). `CC1(c2ccc3ccccc3c2)NC(=O)NC1=O` (stereo not given): the inhibition is 0.6% (inactive). As for `Cc1c(NC(=O)CCCOc2ccccc2)cccc1[N+](=O)[O-]`, the figure is 0.1% (inactive); as for `CCCCc1nc(NCCN)c(C#N)c2c1CSC(C)(C)C2`, 108% (active); as for `COc1ccccc1Nc1ncc(C(C)=O)c(C)n1`, -2.1% (inactive). Take `O=C(Nc1nnc(S(=O)(=O)N2CCOCC2)s1)c1cccc(Br)c1`: the inhibition was 4.6% (inactive). Turning to `CS(=O)(=O)N(CC(=O)Nc1ccc(F)cc1)C1CCCCC1`, the inhibition is 1.1% (inactive). Take `CC1=CC(=C(C#N)c2nc3ccccc3s2)C=C(C)N1c1ccc(F)cc1F`: the inhibition is 1.2% (inactive). With `CC(C)c1ccc(NC(=S)NC2CC3C=CC2C3)cc1` (stereo not given), the inhibition is 73.8% (active). As for `CC(=O)c1c(C)[nH]c(C(=O)COC(=O)CCOc2ccc(C)cc2)c1C`, the figure is -2.4% (inactive); as for `OC(c1ccccc1)c1nccn1Cc1ccccc1` (stereo not given), -1.7% (inactive).

Take `Cc1ccc2c(c1)C1CN(C)CCC1N2C(=O)c1ccccc1NS(=O)(=O)c1ccc(F)cc1C` (stereo not given): the inhibition was -0.2% (inactive).

`CCc1nc2ccc(C(=O)NCCNC(C)=O)cn2c1N(CC)Cc1cccc(Br)c1`: the inhibition is -0.2% (inactive). As for `COc1cccc(NC(=O)c2ccccc2N(Cc2ccccc2)S(C)(=O)=O)c1`, the figure is 0% (inactive).

With `O=S(=O)(Nc1ccc(Cl)cn1)c1cnc(Cl)c(Br)c1`, the inhibition was 12.7% (inactive).
